Results with a measured potency or affinity are listed apart. Active and inactive are the calls of the source.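 How the source made its calls: active means fitted half-maximal dose no more than twice the top valid tested dose, for compounds that lower signal; inconclusive means fit invalid, or curve flat with activity between -70 and -30; inactive means potency past limit, curve flat within ±30, or signal increasing.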
Target: NAD-dependent protein deacylase sirtuin-5, mitochondrial (Homo sapiens) (UniProt Q9NXA8)
Sequence (Q9NXA8 whole entry, looked up): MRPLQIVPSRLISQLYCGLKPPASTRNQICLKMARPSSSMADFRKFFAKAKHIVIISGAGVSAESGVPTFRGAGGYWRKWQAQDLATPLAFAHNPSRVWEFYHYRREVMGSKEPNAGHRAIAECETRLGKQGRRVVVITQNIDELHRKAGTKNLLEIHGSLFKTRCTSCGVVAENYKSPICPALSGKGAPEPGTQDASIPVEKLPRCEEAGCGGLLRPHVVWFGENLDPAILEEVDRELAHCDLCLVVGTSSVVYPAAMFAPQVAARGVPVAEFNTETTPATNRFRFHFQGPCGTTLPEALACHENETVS
Test: blockers of sirtuin-5 peptide desuccinylation – biochemical, fluorescence imaging, cherry-pick, set 6, dose response (AID 720597);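 further: lower AMC signal can also come from blocking the trypsin step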
Conditions: Purified SirT5, succinyl-peptide-AMC/trypsin fluorescence; series mostly up to 15 µM

outcome, inactive:
CC(C)C#Cc1cnc2c(c1)C(=O)N([C@H](C)CO)C[C@@H](C)[C@H](CN(C)C(=O)CN1CCOCC1)O2, C[C@H](CO)N1C[C@H](C)[C@H](CN(C)C(=O)Nc2ccc(F)cc2)Oc2ccc(NC(=O)Nc3ccc(F)cc3)cc2C1=O, C[C@H]1CN([C@@H](C)CO)S(=O)(=O)c2ccc(-c3cccc(F)c3)cc2O[C@@H]1CN(C)S(=O)(=O)c1ccc(F)cc1, C[C@H]1CN([C@@H](C)CO)S(=O)(=O)c2ccc(-c3cncnc3)cc2O[C@H]1CN(C)Cc1ccc(Oc2ccccc2)cc1, C[C@@H]1CN([C@@H](C)CO)S(=O)(=O)c2ccc(/C=C/c3ccccc3)cc2O[C@@H]1CN(C)C(=O)Nc1cc(F)ccc1F, COc1cccc(S(=O)(=O)N(C)C[C@@H]2Oc3cc(C4=CCCCC4)ccc3S(=O)(=O)N([C@H](C)CO)C[C@@H]2C)c1, C[C@H]1CN([C@@H](C)CO)C(=O)CCCn2nncc2CO[C@@H]1CN(C)C(=O)CCCN(C)C, C[C@H]1CN([C@@H](C)CO)C(=O)c2cc(NC(=O)CCC(F)(F)F)ccc2O[C@H]1CN(C)Cc1ccc(C(F)(F)F)cc1, CO[C@@H](C(=O)N(C)C[C@H]1OCc2ccccc2-c2ccccc2C(=O)N([C@@H](C)CO)C[C@@H]1C)c1ccccc1, C[C@H](CO)N1C[C@H](C)[C@H](CN(C)Cc2ccc(-c3ccccc3)cc2)Oc2cc(C#CC(C)(C)O)ccc2S1(=O)=O, O=C(NCC[C@H]1CC[C@@H](NC(=O)C2CC2)[C@@H](CO)O1)c1cc(Cl)cc(Cl)c1, C[C@@H]1CCCCO[C@@H](CN(C)C(=O)Nc2ccc(C(F)(F)F)cc2)[C@@H](C)CN([C@H](C)CO)C(=O)c2cc(NS(=O)(=O)c3ccc(Cl)cc3)ccc2O1, Cc1ccc(S(=O)(=O)N(C)C[C@@H]2OCCCC[C@@H](C)Oc3ccc(NS(=O)(=O)c4ccccc4)cc3C(=O)N([C@H](C)CO)C[C@H]2C)cc1, COc1ccc(NC(=O)Nc2ccc3c(c2)C(=O)N([C@H](C)CO)C[C@H](C)[C@@H](CN(C)S(=O)(=O)c2cccs2)OCCCC[C@@H](C)O3)cc1, CC(C)C#Cc1ccc([C@@H]2[C@@H](CO)N3C(=O)CN(C(=O)c4ccc5c(c4)OCO5)C[C@H]23)cc1, C[C@H](CO)N1C[C@H](C)[C@H](CN(C)C(=O)c2ccc3c(c2)OCO3)Oc2cc(/C=C/c3ccccc3)ccc2S1(=O)=O, C[C@H]1CN([C@@H](C)CO)S(=O)(=O)c2ccc(C#Cc3ccc(F)cc3)cc2O[C@H]1CN(C)C(=O)NC1CCCCC1, Cc1ccc(S(=O)(=O)Nc2ccc3c(c2)C(=O)N([C@@H](C)CO)C[C@H](C)[C@@H](CN(C)S(=O)(=O)c2ccc(F)cc2)OCCCC[C@@H](C)O3)cc1, O=C(Nc1ccccc1F)N1CC(=O)N2[C@H](C1)[C@@H](c1ccc(C#CC3CCCC3)cc1)[C@@H]2CO, COc1ccc(S(=O)(=O)N(C)C[C@@H]2OCCCC[C@@H](C)Oc3ccc(NS(=O)(=O)c4ccc(F)cc4)cc3C(=O)N([C@@H](C)CO)C[C@@H]2C)cc1, COCC(=O)NC[C@H]1N[C@H](CO)[C@H]1c1ccc(C2=CCCCC2)cc1, CCCC#Cc1ccc([C@@H]2[C@@H](CO)N3CCCCN(S(=O)(=O)Cc4ccccc4)C[C@H]23)cc1, C[C@@H]1CN([C@@H](C)CO)C(=O)c2ccccc2-c2ccccc2CO[C@H]1CN(C)Cc1ccccc1C(F)(F)F, CCNC(=O)C[C@H]1CC[C@H]2[C@@H](COc3ccc(NS(=O)(=O)c4ccccc4C)cc3C(=O)N2C)O1, CCCN(C[C@H]1[C@H](c2ccccc2)[C@@H](CO)N1C(C)=O)C(=O)NC(C)C, C[C@H]1CN([C@@H](C)CO)S(=O)(=O)c2ccc(C#Cc3ccc(F)cc3)cc2O[C@H]1CN(C)S(=O)(=O)c1ccc(F)cc1, Cc1cccc(-c2noc(CN(C(=O)c3ccc(Br)o3)C(C)C)n2)c1, O=S(=O)(c1cccs1)N1CCCCN2[C@H](CO)[C@H](c3ccc(C4=CCCCC4)cc3)[C@H]2C1, C[C@H]1CN([C@@H](C)CO)C(=O)c2cc(C#Cc3cccc(F)c3)cnc2O[C@@H]1CN(C)CC1CCCC1, C[C@@H]1CN([C@@H](C)CO)C(=O)c2cc(-c3cccc(F)c3)cnc2O[C@@H]1CN(C)Cc1ccncc1, COc1ccc(S(=O)(=O)N2CCCCN3[C@H](CO)[C@@H](c4ccc(C#CC5CC5)cc4)[C@@H]3C2)cc1, COc1ccc(CN(C)C[C@H]2Oc3c(NS(=O)(=O)c4ccccc4)cccc3C(=O)N([C@@H](C)CO)C[C@H]2C)cc1, O=C(NCC[C@H]1CC[C@H](NS(=O)(=O)c2cccc(F)c2)[C@H](CO)O1)C1CCOCC1, C[C@@H]1CN([C@H](C)CO)C(=O)c2cc(NC(=O)Cc3ccccc3)ccc2O[C@@H]1CN(C)Cc1ccc(Oc2ccccc2)cc1, O=C(O)[C@@H]1[C@@H](CO)[C@@H]2Cn3c(ccc(-c4ccccc4F)c3=O)[C@@H]2N1Cc1ccccc1, C[C@@H]1CN([C@H](C)CO)S(=O)(=O)c2ccc(C#Cc3cccc(F)c3)cc2O[C@H]1CN(C)S(=O)(=O)c1ccccc1F, C[C@H](CO)N1C[C@H](C)[C@@H](CN(C)Cc2ccc(C(F)(F)F)cc2)OCCCC[C@H](C)Oc2ccc(NS(=O)(=O)c3ccc(F)cc3)cc2C1=O, COc1ccc(S(=O)(=O)N(C)C[C@H]2OCCCC[C@H](C)Oc3ccc(NS(=O)(=O)c4ccc(Cl)cc4)cc3C(=O)N([C@@H](C)CO)C[C@H]2C)cc1, O=S(=O)(N[C@H]1CC[C@H](CCn2cc(-c3cccc(F)c3)nn2)O[C@H]1CO)c1ccc(F)cc1, COCC(=O)Nc1ccc2c(c1)C(=O)N(C)C[C@@H](OC)[C@H](C)CN(Cc1ccccn1)[C@H](C)CO2

Reference: PubChem BioAssay AID720597 (Broad Institute, 2013)
